TRHR agonist: activates the human TRH receptor | P34981 | TRHR cells, calcium flux fluo-8, FDSS agonist mode | activation, % at 2 µM | 0.18% of 360,000 active; further: 0% is about no effect
Target sequence (P34981 whole entry, looked up): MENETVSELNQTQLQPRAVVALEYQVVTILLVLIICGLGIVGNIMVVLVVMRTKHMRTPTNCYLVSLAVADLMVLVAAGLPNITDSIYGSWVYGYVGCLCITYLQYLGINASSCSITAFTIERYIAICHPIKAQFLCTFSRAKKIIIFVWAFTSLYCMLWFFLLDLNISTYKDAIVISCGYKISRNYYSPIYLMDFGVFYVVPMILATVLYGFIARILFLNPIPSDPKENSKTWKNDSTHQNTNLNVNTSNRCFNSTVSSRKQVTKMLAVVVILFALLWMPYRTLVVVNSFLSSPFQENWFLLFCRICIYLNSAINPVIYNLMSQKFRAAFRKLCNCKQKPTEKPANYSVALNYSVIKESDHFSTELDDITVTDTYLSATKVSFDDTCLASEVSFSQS
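Read-out: compound-evoked intracellular calcium rise in TRHR cells, fluo-8 dye, kinetic FDSS fluorescence at 1 s/cycle following a 10-cycle baseline. Cells cultured overnight before dye loading (30 min–1.5 h, RT).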
Glioma ERSR ind: inducers of ER stress response in human glioma cells; U87-MG GRP78 promoter luciferase reporter, 16 h; Potency, µM, for inactives: top-dose activation, actives largely listed as activators; 0.02% of 420,000 active; AID 602332; active means well fitted activation curve with a large enough effect; further: potency means the concentration at half of the fitted maximal effect; series mostly up to about 76 µM; % of control where 0% means no effect; nearly all actives have a fitted effect of over 35% in size
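ERSR induction read as luciferase luminescence (Bright-Glo, 10 min at room temperature) in stably transfected human U87-MG glioma cells exposed to compounds for 16 h, using GRP78 as sensor.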
TRHR enhancer: TRH receptor (human) allosteric enhancement. P34981. TRHR cells, fluo-8 calcium fluorescence, EC20 TRH enhancement. enhancement, % at 2 µM. 0.66% of 360,000 active; in the data active means enhancement above about 30%; further: 0% is about no effect
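TRHR-expressing cells loaded with fluo-8 calcium dye were read kinetically (ex 480/em 530) during compound addition, then stimulated with an EC20 of TRH (10 nM final). Enhancement of the Gq-mediated intracellular calcium response was scored.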
D1 PAM: human D1 dopamine receptor positive modulation | HEK293 TREx D1 cells, calcium flux, dopamine EC20 potentiation | P21728 | 0.036% of 360,000 active | potentiation, % at 10 µM | AID 504651; in the data active means potentiation above about 30%; further: 0% is about no effect
D1 agonist: activates the human D1 dopamine receptor | P21728 | HEK293 T-REx D1 cells, calcium flux, agonist mode | activation, % at 2 µM | 1% of 360,000 active | AID 504660; further: 0% is about no effect
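Agonism was scored from calcium flux recorded over 180 s (1 read/s) after pintool compound addition, following a 10-cycle baseline. Cells were inducible force-coupled HEK293 TREx D1, plated overnight at 30 C and loaded with no-wash calcium dye.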
D1 antagonist: blocks dopamine activation of the human D1 receptor. P21728. HEK293 TREx D1 cells, calcium flux, dopamine EC80; active compounds read low. activity change, negative = inhibition, % at 10 µM. 3.2% of 360,000 active. AID 504652; in the data active means activity change below about -30%; further: on the % scale 0 is the no-effect control and ±100 the full control effect
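Cells carrying a force-coupled, tetracycline-inducible human D1 receptor report calcium flux. Each well gets a 10 s baseline, compound with 180 s monitoring, then an EC80 dopamine stimulus with a second 180 s kinetic read.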
* hit, by the source's call; · = no result shown. Hits are enriched below; roughly 4% of the tested compounds scored in any of these assays. Unless noted, no stated cut-off is given here; in the data, active means activation above about 30%; inactive means the rest.

SMILES	TRHR agonist	Glioma ERSR ind	TRHR enhancer	D1 PAM	D1 agonist	D1 antagonist
COC(=O)N/N=C(\C)c1ccccc1Br	0	-6%	6	-1	-2	-31*
COc1ccccc1C1NC(=O)NC(C)=C1C(=O)OCc1ccccc1 (configuration not stated)	0	-7%	-1	-15	0	2
CCn1cc(CN2CCC(C(=O)Nc3cccc(-c4cccc(F)c4)c3)CC2)cn1	0	-2%	-2	-10	18	-38*
O=C(NCc1cccs1)C1CCCN(c2nc3ccccc3o2)C1 (configuration not stated)	1	-4%	-16	-4	1	-46*
CC(C)C(C)NC(=O)COc1ncnc2sccc12 (configuration not stated)	0	-4%	3	-2	0	-15
COC(=O)C(CC(C)C)Oc1ccc2c(C)cc(=O)oc2c1 (configuration not stated)	-1	-1%	36*	-2	10	3
COc1cccc(N2C(=O)C(CC(=O)Nc3cccc(F)c3)N(C(C)C)C2=O)c1 (configuration not stated)	0	-3%	-7	-2	1	3
COc1ccc2c(Cl)c(C(=O)N/N=C3\CCCC(=O)C3)sc2c1	-1	2%	4	-3	44*	-18
CCC(C(=O)Nc1ccc(C(=O)Nc2ccccc2C(=O)O)cc1)c1ccccc1 (configuration not stated)	0	-6%	-4	-5	2	-65*
O=C(OCc1cc2ccccc2[nH]c1=O)c1ccccc1	-2	-1%	24	-7	6	-11
Cc1cc(C)cc(N=Cc2ccc([N+](=O)[O-])s2)c1	0	-9%	2	1	3	-2
CCCC(=O)NC(=S)Nc1ccc(C(C)=O)cc1	0	2%	0	5	2	22
Cc1cc(C)n(Cc2ccc(C(=O)N/N=C/c3ccc(-c4ccc([N+](=O)[O-])cc4)o3)o2)n1	3	-7%	-6	-4	4	14
CCCOc1ccc(N2C(=O)CC(NCc3ccncc3)C2=O)cc1 (configuration not stated)	0	0%	4	1	1	-59*
C#CCn1c(=NC(=O)c2ccc(S(=O)(=O)N3CCc4ccccc4C3)cc2)sc2cc(S(N)(=O)=O)ccc21	2	-13%	3	7	1	-9
O=C(CCCN1C(=O)S/C(=C\C=C\c2ccccc2)C1=O)Nc1ccc(C(=O)O)cc1	0	5%	1	-1	0	-9
CSc1nnc(C)c(/C=C/Nc2ccc(F)cc2F)n1	0	-4%	-2	-2	5	12
COc1ccccc1NC(=O)Nc1ccc2c(c1)CCC2	-1	3%	1	38*	2	-14
Cn1ncc2c(=O)n(CC(=O)NC34CC5CC(CC(C5)C3)C4)cnc21	1	2%	-1	3	2	-34*
CCCOC(=O)c1c(NC(=O)/C=C/c2cnn(C)c2C)sc(C(=O)OCC)c1C	0	-5%	-4	18	4	-2
Cc1cccc(OCC(=O)NCc2cc(C)nc3ccccc23)c1	9	0%	5	-6	13	-34*
COCCN(CC(=O)Nc1cccc(C)c1C)C(=O)c1ccc2ccccc2n1	0	-2%	32*	3	1	-12
COc1ccc(C(=O)NCc2cnn(C)c2)cc1OC1CCN(C(C)C)CC1	2	-3%	-6	-6	1	-2
Cc1c(C)n(C)c2ccc(C(=O)NCCc3ccc(Cl)cc3)cc12	0	-1%	2	-4	5	-59*
Cc1nc2c(cnn2-c2ccccc2)c(=O)[nH]1	1	-2%	5	-5	0	-38*
COCCN1CCn2c(nc3cc(NC(=O)c4ccc(OC)cc4)ccc32)C1	0	4%	-2	-1	0	-52*
CC(NC(=O)c1cc2ccccc2oc1=O)c1ccccc1 (configuration not stated)	-1	1%	-4	-7	0	-13
O=C(CN1C(=O)c2cccc3cccc1c23)NCc1ccncc1	0	3%	1	-3	1	10

Assay outcomes as filed in PubChem.
